{"source": "PubChem BioAssay (EPA / NIEHS)", "note": "Where a structure was tested more than once in an assay, its records may differ in their call. The source made the active and inactive calls. The calls were made as follows: active = hit-call score of the fitted dose curve at least 0.9, where 1 is the maximum; inactive = score below 0.9.", "data": [{"test": "ATG_PPRE_CIS: Attagene CIS-FACTORIAL HepG2 Assay for human Peroxisome Proliferator-activated Response Element (PPRE) (AID 2282958)", "settings": "HepG2 PPRE cis-element reporter, Attagene transcription factor profiling; actives raise or lower the signal", "outline": "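In this cell-based multiplex, a PPRE cis element drives a reporter sequence in transiently transfected HepG2 cells. Following 24 h treatment, labeled cDNA amplicons are sized and quantified by capillary electrophoresis, with DMSO defining baseline.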", "values": [{"smiles": "CN(C)CCO", "outcome": "inactive"}, {"smiles": "CC#Cc1cc(C)nc(Nc2ccccc2)n1", "outcome": "inactive"}, {"smiles": "CCC(C)c1cc([N+](=O)[O-])cc([N+](=O)[O-])c1O", "note": "(stereo not drawn)", "AC50": "16.5 µM (active)"}, {"smiles": "ClC1=C(Cl)[C@]2(Cl)[C@@H]3[C@H]4C[C@H]([C@@H]5O[C@H]45)[C@@H]3[C@@]1(Cl)C2(Cl)Cl", "outcome": "inactive"}]}, {"test": "ATG_RORE_CIS: Attagene CIS-FACTORIAL HepG2 Assay for human RAR-related Orphan Receptor Element (RORE) (AID 2282959)", "settings": "HepG2 Attagene cis-factorial RORE reporter, mRNA; actives raise or lower the signal", "outline": "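Endogenous factor activity at a cis response element is read as reporter transcript levels in HepG2 cells, 24 h post-dose. Transcripts are quantified by RT-PCR with capillary electrophoresis, and data fitted in both directions against DMSO.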", "values": [{"smiles": "Cc1cc(-c2ccc(N)c(C)c2)ccc1N", "outcome": "inactive"}, {"smiles": "CC(C)(c1ccccc1)c1ccc(O)cc1", "AC50": "48.9 µM (active)", "outcome": "inactive"}, {"smiles": "ClC1=C(Cl)[C@]2(Cl)[C@@H]3[C@@H](Cl)[C@H]4O[C@H]4[C@@H]3C1(Cl)C2(Cl)Cl", "outcome": "inactive"}, {"smiles": "CCC(=O)O[C@H]1CC[C@H]2[C@@H]3CCC4=CC(=O)CC[C@]4(C)[C@H]3CC[C@]12C", "AC50": "119 µM (active)", "outcome": "inactive"}, {"smiles": "NS(=O)(=O)C(F)(F)C(F)(F)C(F)(F)C(F)(F)C(F)(F)C(F)(F)C(F)(F)C(F)(F)F", "AC50": "78 µM (active)", "outcome": "inactive"}, {"smiles": "Cc1cccc(C)c1N", "outcome": "inactive"}, {"smiles": "O=C(O)C(F)(F)C(F)(F)C(F)(F)C(F)(F)C(F)(F)F", "outcome": "inactive"}, {"smiles": "CCOC(=O)C(O)(c1ccc(Cl)cc1)c1ccc(Cl)cc1", "outcome": "inactive"}, {"smiles": "Cc1ccccc1[N+](=O)[O-]", "outcome": "inactive"}, {"smiles": "CC(C)(O)C(=O)Nc1ccc([N+](=O)[O-])c(C(F)(F)F)c1", "outcome": "inactive"}, {"smiles": "Sc1ccccc1", "outcome": "inactive"}, {"smiles": "O=C(N[C@H]1CN2CCC1CC2)c1cc2ccoc2cn1", "outcome": "inactive"}, {"smiles": "OCC(O)CO", "outcome": "inactive"}, {"smiles": "CCCN(CCC)N=O", "outcome": "inactive"}, {"smiles": "CCC(C)(CC)c1cc(NC(=O)c2c(OC)cccc2OC)on1", "outcome": "inactive"}, {"smiles": "Clc1ccc(C(c2ccccc2Cl)C(Cl)(Cl)Cl)cc1", "note": "(stereo not drawn)", "outcome": "inactive"}]}]}
